Experimental data published in PubChem BioAssay (NCI).
Compounds without any hit were thinned out: in the full panel of roughly 83,000, 20% have a hit.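 Note: values are percent growth. 100 is the growth of untreated cells, values between 100 and 0 indicate rising inhibition; between -100 and 0 indicates cell death.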

What was measured:
Assay in all cases: NCI-60 one-dose screen, 48 h (100 = growth as untreated, 0 = no growth, -100 = all killed)
Details in all cases: 10 µM unless noted; active = growth percent below 10; inactive = the rest
DU-145 prostate = test system: DU-145 prostate
K-562 leukemia = test system: K-562 leukemia
MALME-3M melanoma = test system: MALME-3M melanoma
MDA-MB-231 breast = test system: MDA-MB-231 breast
RXF 393 renal = test system: RXF 393 renal
SF-268 CNS = test system: SF-268 CNS
SF-295 CNS = test system: SF-295 CNS
SF-539 CNS = test system: SF-539 CNS
UACC-257 melanoma = test system: UACC-257 melanoma
M14 melanoma = test system: M14 melanoma
HCT-15 colon = test system: HCT-15 colon
HT29 colon = test system: HT29 colon
SNB-75 CNS = test system: SNB-75 CNS
SNB-19 CNS = test system: SNB-19 CNS
U251 CNS = test system: U251 CNS
PC-3 prostate = test system: PC-3 prostate
SK-MEL-5 melanoma = test system: SK-MEL-5 melanoma
UACC-62 melanoma = test system: UACC-62 melanoma
LOX IMVI melanoma = test system: LOX IMVI melanoma
SK-MEL-28 melanoma = test system: SK-MEL-28 melanoma

Measured: growth

CC(C)CCSc1nc(N)nc2nc[nH]c12
inactive: DU-145 prostate 107% | K-562 leukemia 81.7% | MALME-3M melanoma 250% | MDA-MB-231 breast 106% | RXF 393 renal 106% | SF-268 CNS 108% | SF-295 CNS 132% | SF-539 CNS 87.4% | UACC-257 melanoma 113% | M14 melanoma 91.6% | HCT-15 colon 107% | HT29 colon 114% | SNB-75 CNS 101% | SNB-19 CNS 93.3% | U251 CNS 100% | PC-3 prostate 93.7% | SK-MEL-5 melanoma 93.2% | UACC-62 melanoma 82.3% | LOX IMVI melanoma 86.8% | SK-MEL-28 melanoma 121%

CC(C)[C@H]1CCC2=C3CC[C@]45OC(=O)[C@@]6(CCC(C)(C)C[C@H]64)CC[C@@]5(C)[C@]3(C)CC[C@@]21C
inactive: DU-145 prostate 83.3% [100 µM] | K-562 leukemia 45.3% [100 µM] | MALME-3M melanoma 91.6% [100 µM] | MDA-MB-231 breast 61.2% [100 µM] | RXF 393 renal 78.6% [100 µM] | SF-268 CNS 75.6% [100 µM] | SF-295 CNS 88.7% [100 µM] | SF-539 CNS 71.6% [100 µM] | UACC-257 melanoma 77.1% [100 µM] | M14 melanoma 86.3% [100 µM] | HCT-15 colon 85.8% [100 µM] | HT29 colon 42.2% [100 µM] | SNB-75 CNS 30.4% [100 µM] | SNB-19 CNS 71.6% [100 µM] | U251 CNS 66.5% [100 µM] | PC-3 prostate 39.3% [100 µM] | SK-MEL-5 melanoma 42.6% [100 µM] | UACC-62 melanoma 59.3% [100 µM] | LOX IMVI melanoma 78.8% [100 µM] | SK-MEL-28 melanoma 87.4% [100 µM]

CCOC(=O)c1nn(C2CCCCO2)c2ccc(NC(=O)CN3CCOCC3)cc12 (stereo not given)
inactive: DU-145 prostate 107% | K-562 leukemia 90.4% | MALME-3M melanoma 104% | MDA-MB-231 breast 102% | RXF 393 renal 122% | SF-268 CNS 97.5% | SF-295 CNS 101% | SF-539 CNS 98.1% | UACC-257 melanoma 98.8% | M14 melanoma 102% | HCT-15 colon 106% | HT29 colon 116% | SNB-75 CNS 80.7% | SNB-19 CNS 98.8% | U251 CNS 97.9% | PC-3 prostate 107% | SK-MEL-5 melanoma 102% | UACC-62 melanoma 102% | LOX IMVI melanoma 98.2% | SK-MEL-28 melanoma 109%

CCOC(=O)c1nn(C2CCCCO2)c2ccc(NS(=O)(=O)c3ccc(C)cc3)cc12 (stereo not given)
inactive: DU-145 prostate 106% | K-562 leukemia 82.8% | MALME-3M melanoma 102% | MDA-MB-231 breast 94.2% | RXF 393 renal 119% | SF-268 CNS 96.2% | SF-295 CNS 99.7% | SF-539 CNS 105% | UACC-257 melanoma 97% | M14 melanoma 101% | HCT-15 colon 105% | HT29 colon 102% | SNB-75 CNS 80.5% | SNB-19 CNS 99.6% | U251 CNS 90.6% | PC-3 prostate 92.6% | SK-MEL-5 melanoma 98.7% | UACC-62 melanoma 86.6% | LOX IMVI melanoma 99.3% | SK-MEL-28 melanoma 101%

c1ccc(-c2nnc(-c3c[nH]c4ncccc34)s2)cc1
inactive: DU-145 prostate 87.4% | K-562 leukemia 83.9% | MALME-3M melanoma 88% | MDA-MB-231 breast 86.8% | RXF 393 renal 94.5% | SF-268 CNS 86.2% | SF-295 CNS 96.8% | SF-539 CNS 96.9% | UACC-257 melanoma 109% | M14 melanoma 97.8% | HCT-15 colon 83.4% | HT29 colon 106% | SNB-75 CNS 59.6% | SNB-19 CNS 91.7% | U251 CNS 93.2% | PC-3 prostate 81.6% | SK-MEL-5 melanoma 91.6% | UACC-62 melanoma 81.2% | LOX IMVI melanoma 97% | SK-MEL-28 melanoma 99.6%

C=CCc1nc2ccccc2s1
inactive: DU-145 prostate 114% | K-562 leukemia 96.9% | MALME-3M melanoma 115% | MDA-MB-231 breast 103% | RXF 393 renal 122% | SF-268 CNS 108% | SF-295 CNS 117% | SF-539 CNS 119% | UACC-257 melanoma 90.4% | M14 melanoma 108% | HCT-15 colon 94.3% | HT29 colon 89.9% | SNB-75 CNS 90.2% | SNB-19 CNS 110% | U251 CNS 100% | PC-3 prostate 88.1% | SK-MEL-5 melanoma 114% | UACC-62 melanoma 106% | LOX IMVI melanoma 99.3% | SK-MEL-28 melanoma 106%

c1coc2occoc=2o1
inactive: DU-145 prostate 111% | K-562 leukemia 99.1% | MALME-3M melanoma 103% | MDA-MB-231 breast 108% | RXF 393 renal 117% | SF-268 CNS 105% | SF-295 CNS 99.1% | SF-539 CNS 95.2% | UACC-257 melanoma 106% | M14 melanoma 101% | HCT-15 colon 102% | HT29 colon 106% | SNB-75 CNS 97.4% | SNB-19 CNS 107% | U251 CNS 101% | PC-3 prostate 96.8% | SK-MEL-5 melanoma 97.2% | UACC-62 melanoma 102% | LOX IMVI melanoma 102% | SK-MEL-28 melanoma 112%

CCCCOC(=O)c1cccc([N+](=O)[O-])c1
inactive: DU-145 prostate 117% | K-562 leukemia 144% | MALME-3M melanoma 117% | MDA-MB-231 breast 121% | RXF 393 renal 111% | SF-268 CNS 110% | SF-295 CNS 101% | SF-539 CNS 105% | UACC-257 melanoma 93.6% | M14 melanoma 105% | HCT-15 colon 118% | HT29 colon 107% | SNB-75 CNS 94.9% | SNB-19 CNS 113% | U251 CNS 97.4% | PC-3 prostate 95% | SK-MEL-5 melanoma 110% | UACC-62 melanoma 108% | LOX IMVI melanoma 108% | SK-MEL-28 melanoma 119%
